# Over roughly 25,000 sequences, “ln(normalized median fluorescence intensity)” has its median near 7.1; the highest 2% begin near 10. The sample holds the highest values, similar sequences and a random draw of the others, so the mix is not that of the screen.
# Test system: PfSIP2 AP2 domain 1 (GST-tagged)
# Test: gcPBM binding intensity (ln(normalized median fluorescence intensity)); higher = stronger DNA binding
# In short: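 An Agilent 4 × 180k array carrying primer-extended double-stranded 36-bp intergenic genomic probes and negative controls received GST-tagged P. falciparum DNA-binding domains expressed in E. coli, about 25 μg on average, for 1 h. The binding buffer contained 1× PBS, 1% milk, 0.2 mg/ml BSA, 0.5% salmon testes DNA and 0.03% Triton X-100. Binding intensity is the top Masliner-normalised natural-log median intensity across replicate spots of either probe orientation, read after Alexa488 anti-GST antibody staining and a 488 nm scan.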
row,Sequence,gcPBM binding intensity (ln)
1,AATATAAAAATGCACACACACAAAAAAAAAAAAAAA [CACACA_site6546],7.37
2,TAGTTGCACATGTATACACACAAAAAATATTTTATG [CACACA_site475],7.68
3,TACATAAATTTTAATACATGCAAATAAAATATATAA [TGCATGCA_site131],6.94
4,TATGAAGTGCACAATACACACTAATTCTATATAAAT [CACACA_site7269],11.2
5,TACACCCATAGACACACACACACGCATAAAAAAAAA [CACACA_site8428],7.55
6,ATGTCATAAATGTACGCACACATACATAAACATATA [CACACA_site4530],7.33
7,CCATATTTCATTAATGAACACACAAAGAGGTATATA [CACACA_site8431],7.11
8,AAAAAAAAAAAAAATAGTACAATACCCAAATATAAC [XGTACX_site6684],7.3
9,TTTTTTTTTTTTTTTTTTGGTGAGAGAAGAAAATTC [CACACA_negctrl_site950],7.02
10,AAAAAACGCACTCGTACACACATATTTTCTTTCTAA [CACACA_site3089],8.76
11,AAAATAAAAAGAAAAAGAAAAAAGGGGGGGTAGGGG [CACACA_negctrl_site1048],7.86
12,AAAAAAAAAAACAATACATGCATAATATTAATAAAA [TGCATGCA_site913],6.96
13,CCAACATGCCCACGCACACACAAAAAAAGCATGCAT [CACACA_site4217],7.23
14,TATGTGCACCCATGTACATGCGGACATATGTTATAT [TGCATGCA_site383],12
15,ATTTATTTTATATGTTGTACAAACATTTTAAAACAT [XGTACX_site6919],6.95
16,ATATAGGTAAAAAGTATACACACGTTGACACATTCT [CACACA_site1199],6.95
17,GTAATTTTATATGGTTGTACATATATATATATATAT [XGTACX_site6659],9.68
18,AAATAAAGAATATAAATACACACTTAAATATATATT [CACACA_site4007],6.73
19,ATAATATATAATATAGTGCATTATTTATTAATTAAT [GTGCAC_site9852],10.1
20,ATTTCATATGGTCAACGTACTCATGCATCCCTCCTT [XGTACX_site437],6.86
21,TATATATTATAAAATTGTACATATATTAAATTTTTT [XGTACX_site5852],6.93
22,AAAAATAAAAGGTGTGCACACAAAAATATATATATA [CACACA_site8507],8.89
23,TACTATAACCCACATACACACAAAAAAAAAAAAAAA [CACACA_site4454],7.11

row,Sequence,gcPBM binding intensity (ln)
1,CATTTTTTTTTATAAATACACACGTACGGGTGCATA [CACACA_site1569],10.9
2,GTATTATATATATAGGTGCATATATATATATAAATA [GTGCAC_site9787],10.8
3,TTCTATATTATATATGCATGTGTTATTCTTATTTTC [TGCATGCA_site92],7.15
4,AAAAAAAAAAAAGAAACACACATATATATATATATA [CACACA_site140],8.95
5,ATATTTTTCAAACATCGTACATTATGAGTTAAAATT [XGTACX_site584],7.02
6,GGAACTTTTGGAGGTGCATGCGGAGCAATCTTTTCA [TGCATGCA_site454],10.6
7,TAAATATAGGGTAATAGTACATAATTATATTCTTTT [XGTACX_site3883],6.76
8,TCTTTCCTTATTAAAACACACAAATACATTATTTAA [CACACA_site2147],7.13
9,TTTGTGTTTATAAATTGTACAAAGGTGCAAGAAGAA [XGTACX_site2159],11.2
10,TTTTTGAGTGCACATACACACAGACATACATTTAAA [CACACA_site5813],11.5
11,TTTATTAATAATTATACACACATATAAAATGAATAA [CACACA_site1359],7.01
12,TTTTTGTATCCTTTTAATATTAAATAAAAGGAATGT [CACACA_negctrl_site1468],7.02
13,TTAATTGACATAAAAAGTACTCATATAGATATGCAC [XGTACX_site6391],8.9
14,GTATAATTATGTGCACGTACATATTTTATTATATAT [XGTACX_site8586],9.21
15,TTCATATTATAGTGCACACAAAAATATATATATGGT [CACACA_site2855],10.7
16,ATTATCCATCAAAAGGTGCAAATTTTTAATTATAAA [GTGCAC_site9932],11.1
17,ATATCCATAATAAAAACATGCAACAGAAAAAAAAAA [TGCATGCA_site497],7.14
18,GTATATGAGAAAAAAAGTACATGCACAAAATGTATA [XGTACX_site6441],7.42
19,AAATATAATTAATGATGTACACTTATAGATATTGAT [XGTACX_site8435],7.09
20,TACATGTATAATATAATACACACTATATAATATACA [CACACA_site2239],6.92
21,AATTTTGTATAGGTATCACACATGAAATATATTATT [CACACA_site5526],6.98
22,TAAATATAAAAATGCACACACACAAAAAAAAAAAAA [CACACA_site895],7.44
23,CACACCCACCAACACACACACACACCCACCCATATA [CACACA_site366],7.11

row,Sequence,gcPBM binding intensity (ln)
1,TTCTAATATTTACATAATATATAGAAATATAAAGGT [XGTACX_negctrl_site504],7.4
2,TTTTTTTCAATATTTGCACACGATTAAAATATTTAA [CACACA_site5266],7.28
3,TTCATTTTATTTTAAGTGCATATTTTTATTTTTTTG,8.27
4,TTATATGCATAAAAAGGTACACATATATAAATAAAT [XGTACX_site6894],7.12
5,TTTATTTTGTTTATGGTGCATTTTATGTAAATATAT,10.8
6,CGCGCACCCAGACACACACACACACCGATATATATA [CACACA_site8687],10.6
7,ATATACATATCAATGTAATATTATATACTTTTTTAG [CACACA_negctrl_site816],6.77
8,ATTAACTATCATAACACACACAGTAGACATATTTTT [CACACA_site1822],7.04
9,TTATTTTAATTTTTGGTGCATATTCAAGTGTACCTT [GTGCAC_site9791],9.68
10,ATATTTCATTTTTGTACACACAACGTTGGAGGGTTT [CACACA_site3043],7.18
11,ATTTTTTTTTCTTTCGCACACGTGAAAGAATTTCTA [CACACA_site2052],7.13
12,GTGTAATATGAAATGTGTACACACGCACACACAAAA [XGTACX_site6180],7.6
13,TGTATAAAAAACTAATGTACAAATGACAAGATATCT [XGTACX_site4600],6.9
14,ATATGTAAATAAATATGTACTCATTTATTATTTTAT [XGTACX_site8748],7.06
15,AAAAATAAATATACATGTACATAATAATAATATATA [XGTACX_site8359],6.97
16,AATATTTCTCATTTTGTGCACTGAAAAATGTAATAT,10.2
17,AAAAAATAAAAAATATGTACACATTCAAAATTTTAC [XGTACX_site8479],6.91
18,AAATATAATAATAATTTAAGAATCTAATATTTTATA [CACACA_negctrl_site831],6.59
19,ATATCGTGTGCATTAACACACATTTATTTGAATAAA [CACACA_site7162],7.65
20,TATAAATATCTGTATGCACACATTTTTTTTGGAAAA [CACACA_site4734],8.04
21,TATATTATATATATACTGCACTGTTTTACAAAATTA,8.44
22,GGATAAGAGGCATATACACACAATTTAAAAAAATAA [CACACA_site4657],7.15
23,TTTTTATTAAGACATGCATGGAAACGCACTATTTTA [TGCATGCA_site999],9.74

row,Sequence,gcPBM binding intensity (ln)
1,TATATATTTCGGTGTGCACACTTTTTATTTTTATCC [CACACA_site1726],8.4
2,TGGAGGTCAGTTCACAGTACCCAGAAAACTCTACGA [XGTACX_site2561],6.58
3,AAAATTAAAAATAACACACACATATTTATATTTATA [CACACA_site7329],6.87
4,TAAGAAATAAATAGTACACACATAGACACACGCACA [CACACA_site6821],8
5,TTGTTTATCAACAGCACACACAACAACAACAACAAC [CACACA_site458],7.25
6,AATATTTTATTTTGGGTGCAAAAGAATATTATTTCA,10.4
7,CATAAGAAAATAAAAACATGCACATAAGAAATATAC [TGCATGCA_site842],7.97
8,CTGTATAAAACCAATGCATGTAAATATATTAATATA [TGCATGCA_site511],7.06
9,TAAAGAAATAAATACATACACACATATATATATATA [CACACA_site3363],9.69
10,CATATTTACATTAAGTGTACTTATGAATATATATAC [XGTACX_site7962],7.03
11,AATGTGTACGCACGCACACACAAAAAAATATATATA [CACACA_site2913],7.24
12,CATTTTTTGCTTTCAACACACATACAATATATATAA [CACACA_site6127],7.26
13,ATTTTTTTTTTTTTTTTAAGACAAACTCTTAATTTA [CACACA_negctrl_site1389],6.78
14,TAGGCCTTAAATCGTGTGCACTTTTTTTTTTTTTTT,10.7
15,ACATATTATATATGTGTGCACATATATATATATTTA [GTGCAC_site9591],8.7
16,AGGTCTGTTTTATATTGTACATAAAAAGTGCACATG [XGTACX_site4529],11.4
17,ATACATTCAAAATATACACACATATATATATAATAT [CACACA_site950],7.13
18,ATTTTTTTTTTTTTTTGTACGAATAATATGTATGAA [XGTACX_site5318],7.12
19,TATATAATCGAGTGCACACACAAAAAAAAAGTGAAC [CACACA_site1483],10.8
20,ATGAATATAATGAAGTGTACATAAAAATAATAAATA [XGTACX_site2481],7.11
21,AATAATAAAATAAAGGCATGCACAATATGCTATAAA [TGCATGCA_site645],7.49

# Source: the supplement of paper PMC11417369
